The test is described as follows: HT29 colon tumor cell growth inhibition, primary screen, imaging, high content imaging, 48 h, CellTiter-Glo (AID 771).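 On condensed nuclei: condensed means Hoechst nuclear area under control median minus 1.5 SD.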 The settings on record: HCS imaging cell count, at 10 µM, stronger effect = higher value; for condensed nuclei: measured here: percent cells with condensed nuclei. A general note: ATP-based viability assays read luminescence as a measure of living cells.
The mark [1] stands for this setting: measured here: ATP CellTiter-Glo viability inhibition.

Structures are written as SMILES. About 55 (2%) of roughly 3,300 compounds were called active.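 How the source made its calls: active means growth inhibition above 90%, meaning viable cell count by imaging cut by more than 90% versus vehicle controls; inactive means growth inhibition below 90%.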 The full list was thinned out, with actives kept by preference.

Take `CC1(C)Cc2nc(N)c(C(=O)NCCO)cc2CO1`: the growth inhibition is -4.53% (inactive) and the condensed nuclei stood at 3.27%. Further, the growth inhibition under setting [1] turned out to be -20.8%.
Taken in the same sequence, the figures for `N#CC1=C(SCC(=O)c2ccc(Cl)cc2)NC2=C(C(=O)CCC2)C1c1ccco1` (stereo unspecified) were 92.8% (active), 7.89% and 78.2%.
As for `Cc1occc1C(=O)OCC(=O)Nc1ccc(F)cc1`, the growth inhibition is 41.9% (inactive) and the condensed nuclei came to 4.91%. The growth inhibition under setting [1] is 18.1%.
Taken in the same sequence, the figures for `C=CCNc1nc(NCc2ccccc2)c(C#N)c2c1CN(C)CC2` were 95.6% (active), 12.5% and 82.7%.
Taken in the same sequence, the figures for `C=CCOC(=O)C1=C(C)NC(SCC(=O)N(CC)CC)=C(C#N)C1c1ccccc1` (stereo unspecified) were 54.1% (inactive), 4.29% and 3.16%.
With `CCOC(=O)c1[nH]c2ccc(OC)cc2c1NC(=O)CCN1CCc2ccccc2C1`, the growth inhibition was 24.3% (inactive) and the condensed nuclei was 9.73%. Besides, the growth inhibition under setting [1] is 4.08%.
Taken in the same sequence, the figures for `Fc1ccc(-c2cnc[nH]2)cc1` were 7.2% (inactive), 1.71% and -20.5%.
Taken in the same sequence, the figures for `CCOc1ccc(Cn2c(O)cc(=O)[nH]c2=O)cc1` were -7.52% (inactive), 1.27% and -20.8%.
For the compound `Cc1cc(=O)oc(C)c1C(=O)Nc1ccc2nsnc2c1`, the growth inhibition is 31.3% (inactive) and the condensed nuclei came out at 3.08%. The growth inhibition under setting [1] was -17.1%.
The matching figures for `Cc1ccc2nc(NCc3ccccc3)[nH]c2c1`: 87.6% (inactive), 19.4% and 67.4%.
Taken in the same sequence, the figures for `CCCCCCc1cc2cc(-c3nnc(-c4ccccc4O)o3)c(=O)oc2cc1O` were 4.58% (inactive), 3.18% and 3.73%.
Taken in the same sequence, the figures for `CCOC(=O)c1[nH]c2cc(OC)c(OC)cc2c1NC(=O)C(C)N1CCN(Cc2ccccc2)CC1` (stereo unspecified) were 3.83% (inactive), 3.08% and -7.15%.
Regarding `O=C1CCC(=O)N1CN(Cc1ccco1)CN1C(=O)CCC1=O`, the growth inhibition was -33.3% (inactive) and the condensed nuclei came out at 2.24%. Besides, the growth inhibition under setting [1] is -19.2%.
Taken in the same sequence, the figures for `COC(=O)c1[nH]c2cc(OC)ccc2c1NC(=O)CN1CCN(c2cccc(C)c2)C(C)C1` (stereo unspecified) were 92.4% (active), 8.77% and 75.4%.
With `COc1cc2nc(-c3ccccc3)nc(N3CCCC3)c2cc1OC`, the growth inhibition is 27.7% (inactive) and the condensed nuclei was 2.25%. Besides, under setting [1], the growth inhibition was 3.73%.
The matching figures for `Cc1c(=O)n(OCc2c(F)cccc2F)c2ccccc2[n+]1[O-]`: 7.92% (inactive), 2.94% and 2.47%.
Taken in the same sequence, the figures for `CC1(C)Cc2c(C#N)c(SCC(=O)c3ccccc3)nc(N3CCOCC3)c2CS1` were 83.5% (inactive), 17.6% and 76.7%.
Taken in the same sequence, the figures for `CC(C)C1Cc2c(C#N)c(N)sc(=S)c2CO1` (stereo unspecified) were -17.8% (inactive), 3.02% and -10.1%.
For `Cc1nc(=O)c(-c2ccccc2)c(C)n1-c1ccc(S(N)(=O)=O)cc1`, the growth inhibition was -25.6% (inactive) and the condensed nuclei was found to be 2.99%. Also, the growth inhibition under setting [1] is -8.56%.
Taken in the same sequence, the figures for `CCOC(=O)CSC1=C(C#N)C(c2ccc3c(c2)OCO3)CC(=O)N1` (stereo unspecified) were 90.1% (active), 12.2% and 66.1%.
The matching figures for `COc1ccccc1N1CCN(C2CCN(C(=O)c3cccs3)CC2)CC1`: 32% (inactive), 4.31% and 11.2%.
Taken in the same sequence, the figures for `Clc1ccc(-n2ncc3c(NCc4ccco4)ncnc32)cc1` were 92.3% (active), 19.6% and 76.5%.
On to `COc1cccc(N2CCN(c3ncnc4c3[nH]c3ccc(F)cc34)CC2C)c1` (stereo unspecified), for which the growth inhibition is 91.7% (active) and the condensed nuclei was 4.17%. Also, the growth inhibition under setting [1] was 89.4%.
The matching figures for `Cc1ccc2[nH]c3c(NCCN4CCOCC4)ncnc3c2c1`: 45.8% (inactive), 3.45% and 24.8%.
Consider `CCOc1ccc(C2C(C#N)=C(N)SC(N)=C2C#N)cc1OC`, for which the growth inhibition was 25.3% (inactive) and the condensed nuclei is 0.7%. Besides, the growth inhibition under setting [1] came out at 1.94%.
Taken in the same sequence, the figures for `CCOc1ccc(C2C(C(=O)c3ccc(C)o3)=C(O)C(=O)N2CCCN(CC)CC)cc1` (stereo unspecified) were 17% (inactive), 1.26% and 0.35%.
For `c1ccc(-c2nc(NCC3CCCO3)c3ccccc3n2)nc1` (stereo unspecified), the growth inhibition is 16.9% (inactive) and the condensed nuclei was 2.06%. Further, under setting [1], the growth inhibition came out at 30.9%.
With `CN1CCN(Cc2c(O)c(Cl)cc3c(-c4ccccc4)cc(=O)oc23)CC1`, the growth inhibition was 8.72% (inactive) and the condensed nuclei was determined as 1.6%. Also, the growth inhibition under setting [1] is -6.84%.
Consider `CCc1[nH]nc2c1C(c1ccc(Br)s1)C(C#N)=C(N)O2` (stereo unspecified), for which the growth inhibition was 61% (inactive) and the condensed nuclei was 4.86%. For the same compound, under setting [1], the growth inhibition is 16.8%.
On to `COc1ccc([C@@H]2Sc3ccccc3N(CCN(C)C)C(=O)[C@@H]2OC(C)=O)cc1`, for which the growth inhibition was -4.52% (inactive) and the condensed nuclei worked out at 2.39%.
The matching figures for `CCCOc1ccc2nc(NC(=O)OC)[nH]c2c1`: 78.7% (inactive) and 35.7%.
The matching figures for `OCCN1CCN(CCCN2c3ccccc3Sc3ccc(C(F)(F)F)cc32)CC1`: 99.7% (active) and 57%.
In the case of `COc1cccc(N2CCN(c3ncnc4c3[nH]c3ccccc34)CC2C)c1` (stereo unspecified), the growth inhibition was 89.8% (inactive) and the condensed nuclei was 5.36%. Besides, under setting [1], the growth inhibition was 62.2%.
As to `COC(=O)c1ccc(C2NC(C(=O)O)CS2)cc1` (stereo unspecified), the growth inhibition was 16% (inactive) and the condensed nuclei was 1.25%. The growth inhibition under setting [1] was -10.7%.
Taken in the same sequence, the figures for `COc1cc(-c2nn3c(-c4cccnc4)nnc3s2)cc(OC)c1OC` were -10.1% (inactive), 3% and -33.4%.
Taken in the same sequence, the figures for `c1ccc2c(c1)[nH]c1c(N3CCN(C4CCCCC4)CC3)ncnc12` were 58.7% (inactive), 3.08% and 2.53%.
On to `N#CC1=C(N)NC(SCc2ccc(Cl)cc2)=C(C#N)C12CCCCC2`, for which the growth inhibition was 79.6% (inactive) and the condensed nuclei stood at 17.1%. In addition, the growth inhibition under setting [1] is 70.5%.
The matching figures for `COC(=O)CN(c1nc(C)c(Br)c(OC)n1)S(=O)(=O)c1ccc(C)cc1`: 28.7% (inactive), 1.9% and 6.19%.

The values are drawn from PubChem BioAssay AID771 (SRMLSC, 2007).
